Experimental data: PubChem BioAssay (EPA / NIEHS)
Active and inactive are the calls of the source. The calls were made as follows: active = hit-call score of the fitted dose curve at least 0.9, where 1 is the maximum; inactive = score below 0.9.

read-out: Interleukin-8 (IL8), CXCL8 (gene 3576); test: BSK_hDFCGF_IL8: BioMAP Diversity Plus: hDFCGF Assay for Interleukin-8 (IL8) Biomarker Activity (AID 2283058); details: primary human foreskin fibroblasts; actives raise or lower the signal
Protocol: BSK_hDFCGF is a cell-based, multiplexed-readout assay that uses foreskin fibroblast, a human skin primary cell, with measurements taken at 24 hours after chemical dosing in a 96-well plate.BSK_hDFCGF_IL8 is an assay component measured in the BSK_hDFCGF assay. It measures IL-8 antibody related to regulation of gene expression using ELISA technology.Data from the assay component BSK_hDFCGF_IL8 was analyzed into 1 assay endpoint. This assay endpoint, BSK_hDFCGF_IL8, was analyzed with bidirectional fitting relative to DMSO as the negative control and baseline of activity. Using a type of binding reporter, gain or loss-of-signal activity can be used to understand changes in the signaling as they relate to the gene CXCL8. Furthermore, this assay endpoint can be referred to as a primary readout, because this assay has produced multiple assay endpoints where this one serves a signaling function. To generalize the intended target to other relatable targets, this assay endpoint is annotated to the cytokine intended target family, where the subfamily is interleukins.
The levels of cell surface (or secreted, indicated by the prefix "s") biomarker endpoints were measured by ELISA. Overt cytotoxicity to cells in confluent adherent cultures (all systems other than the BT system) was assessed by measuring total protein levels using sulforhodamine B (SRB) staining in parallel cultures at the time of biomarker measurements, indicated as SRB endpoints. For proliferation assays for adherent cell types, individual cell types are cultured at sub-confluence and relative cell numbers quantified by SRB staining at time points optimized for each system (48 h: 3C and CASM3C systems; 72 h: BT and HDF3CGF systems; 96 h: SAg system). SRB was performed by staining cells with 0.1% SRB after fixation with 10% TCA and reading wells at 560 nm.Viability and proliferation of PBMC (T cells) was quantified by Alamar Blue reduction for the SAg and BT systems. For PBMC viability (referred to as PBMC Cytotoxicity within the assay endpoint names), cells were plated (75,000/well in a 96-well plate) and then chemical samples added for 1 h before addition of activators, SEB and TSST-1 (20 ng/mL final concentration each). Cells were incubated for 90 h. Then, Alamar Blue (20 uL/well) (Invitrogen, Cat DAL1100) was added for 6 h, and the plates were read with a fluorescence microplate reader at 546/580 nm (excitation/emission). For PBMC proliferation, cells were plated and activated as above but incubated for only 16 h prior to addition of Alamar Blue. Plates were read after 6 h.

Row | SMILES | outcome | AC50
1 | Cc1cccc([N+](=O)[O-])c1C | inactive | –
2 | Nc1ccccc1N | inactive | –
3 | CC1=C(/C=C/C(C)=C/C=C/C(C)=C/CO)C(C)(C)CCC1 | inactive | –
4 | C[C@]12C=CC(=O)C=C1CC[C@@H]1[C@@H]2C(=O)C[C@@]2(C)[C@H]1CC[C@]2(O)C(=O)CO | inactive | –
5 | Cc1c(C(=O)O)c(O)cc2c1C(=O)c1c(O)c([C@@H]3O[C@H](CO)[C@@H](O)[C@H](O)[C@H]3O)c(O)c(O)c1C2=O | inactive | –
6 | CCCCCCCCCCCCCCCCCC(=O)O | inactive | –
7 | COc1ccc(S(=O)(=O)N2C(=O)[C@@](c3ccccc3OC)(N3C[C@H](O)C[C@H]3C(=O)N(C)C)c3cc(Cl)ccc32)c(OC)c1 | inactive | –
8 | C[Si]1(C)O[Si](C)(C)O[Si](C)(C)O[Si](C)(C)O1 | inactive | –
9 | CCNc1cccc(C)c1 | inactive | –
10 | NS(=O)(=O)c1cc2c(cc1Cl)NCNS2(=O)=O | inactive | –
11 | COCCOC[C@H](CC1(C(=O)NC2CCC(C(=O)O)CC2)CCCC1)C(=O)Oc1ccc2c(c1)CCC2 (stereo not given in full) | inactive | –
12 | Cc1ccccc1Cl | inactive | –
13 | O=C(O)Cc1ccccc1Nc1c(Cl)cccc1Cl | inactive | –
14 | CCOc1ccc2c(c1)C(C)=CC(C)(C)N2 | inactive | –
15 | OC[C@@H](O)[C@@H](O)[C@H](O)[C@H](O)CO | inactive | –
16 | CCCCCCCCCCCCCO | – | 29.9 µM (active)
17 | COc1cc(C=O)ccc1O | inactive | –
18 | COC(=O)c1ccc(O)cc1 | inactive | –
19 | O=C(N[C@@H](Cc1ccccc1)[C@@H](O)C(=O)N1C[C@@H](O)[C@@H](O)C1)c1cc2cc(Cl)ccc2[nH]1 | inactive | –
20 | c1cc(-c2ccncc2)ccn1 | inactive | –

Row | SMILES | outcome | AC50
21 | Nc1ccc(S(=O)(=O)c2ccc(N)cc2)cc1 | inactive | –
22 | CC(=O)OC/C=C(\C)CCC=C(C)C | inactive | –
23 | COc1cc(S(=O)(=O)O)c(C)cc1N=Nc1c(O)ccc2cc(S(=O)(=O)O)ccc12 | inactive | –
24 | O=c1[nH]cc(F)c(=O)[nH]1 | inactive | –
25 | COc1ccc2c(c1)c(CC(=O)O)c(C)n2C(=O)c1ccc(Cl)cc1 | inactive | –
26 | CCCCCCCCCCO | inactive | –
27 | FC(F)(F)C(F)(F)C(F)(F)C(F)(F)C(F)(F)C(F)(F)CCI | inactive | –
28 | CC1(C)CC(N=C=O)CC(C)(CN=C=O)C1 (stereo not given) | inactive | –
29 | CCCCCC(=O)O | inactive | –
30 | COc1cc(-c2nc(NC(=O)c3cc4cc(C)cc(C)c4n3CC(=O)O)sc2CCC2CCCCC2)c(OC)cc1Cl | – | 2.36 µM (active)
31 | CCCCOC(=O)CCCCCCCCC(=O)OCCCC | inactive | –
32 | CCc1c(C(=O)NN2CCCCC2)nn(-c2ccc(Cl)cc2Cl)c1-c1ccc(Br)cc1 | – | 3.39 µM (active)
33 | Cc1cc(NC(=O)C(=O)O)cc(C)c1Oc1ccc(O)c2c1CCC2 | inactive | –
34 | Oc1ccc2ccccc2c1N=Nc1ccccc1 | inactive | –
35 | CC(=O)Oc1ccccc1C(=O)O | inactive | –
36 | NC(=O)Cn1c(=O)cc(CCN2CCN(c3nccc4sccc34)CC2)c2ccc(F)cc21 | inactive | –
37 | O=C(OCCCCCOC(=O)c1ccccc1)c1ccccc1 | inactive | –
38 | O=C(O)CCCCC(=O)O | inactive | –
39 | CC(C)c1ccc(C(=O)N=C(N)N)cc1S(C)(=O)=O | inactive | –
40 | CCCCCCCC=O | inactive | –
